# Laboratory results from article PMC9838217, “Structure of SALL4 zinc finger domain reveals link between AT-rich DNA binding and Okihiro syndrome”.
# Positions count from the first letter of the chain named.
# Molecular target: T1, SALL4 ZFC4 R900W (HT-SELEX) (Mus musculus, UniProt Q8BX22 870-940, R900W)
# T1 sequence: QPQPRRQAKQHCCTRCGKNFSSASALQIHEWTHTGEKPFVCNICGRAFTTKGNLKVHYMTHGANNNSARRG
# Test: HT-SELEX; high values mean tight binding
# Conditions: protein: recombinant; vector His6-GST; dsDNA, one strand shown
# Outline: (§1)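 Recombinant mouse SALL4 zinc finger cluster 4 (residues 870–940, 1 µg), purified, was mixed with library DNA (1.5 µg in the first cycle, 200 ng thereafter) in 100 µl of buffer containing 10 mM Tris–HCl pH 7.5, 50 mM NaCl, poly(dI-dC) and DTT, and left for 10 min at room temperature. Complexes were captured on Ni2+ beads, washed, amplified by PCR and reselected for up to 6 cycles in triplicate, after which MiSeq sequencing and a 6-mer scan followed. Binding signal is the read fraction of each canonical k-mer, given as fold change relative to the starting random library.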
row,Sequence,binding signal [fold-change vs cycle 0]
1,AGCGCT,0.189 ± 0.0213
2,CGGCCA,0.0795 ± 0.00952
3,GCGTCC,0.152 ± 0.014
4,GCCACC,0.153 ± 0.0112
5,CGCGGA,0.105 ± 0.00959
6,GCACGC,0.0991 ± 0.0124
7,GACGGC,0.105 ± 0.00605
8,CGGCCC,0.0477 ± 0.00335
9,GCACCA,0.324 ± 0.0178
10,CTGCCA,0.304 ± 0.0171
11,AGGCCT,0.384 ± 0.0275
12,GCGAAC,0.281 ± 0.0107
13,GAGCCC,0.184 ± 0.0121
14,CCGTGC,0.143 ± 0.00796
15,CCCCAC,0.272 ± 0.0152
16,CCACCG,0.209 ± 0.0206
17,CCCCGC,0.0783 ± 0.012
18,GGGACC,0.257 ± 0.0113
19,GCGGCC,0.0274 ± 0.00551
20,ACGCAG,0.305 ± 0.0196

row,Sequence,binding signal [fold-change vs cycle 0]
1,GGAGCC,0.187 ± 0.00654
2,ACAGGC,0.338 ± 0.0213
3,CTCTTA,1.6 ± 0.108
4,CGCAAC,0.251 ± 0.0146
5,CGTGGC,0.125 ± 0.0124
6,AAGCCG,0.241 ± 0.0209
7,CGCTGC,0.0919 ± 0.0151
8,CCAGGC,0.174 ± 0.0159
9,GCGTAC,0.308 ± 0.00417
10,ACCGGG,0.239 ± 0.0269
11,AGCCAG,0.361 ± 0.0134
12,CCGCCG,0.0347 ± 0.00309
13,AGCGCG,0.0579 ± 0.00565
14,TCGCGA,0.248 ± 0.0259
15,AGCCCG,0.14 ± 0.0115
16,GCGCCC,0.0344 ± 0.0044
17,CCGTCC,0.206 ± 0.0173
18,CCGACG,0.143 ± 0.00739
19,CCGACA,0.311 ± 0.0211
20,GGGCGA,0.127 ± 0.00943

# Molecular target: T2, SALL4 ZFC4 G921D (HT-SELEX) (Mus musculus, UniProt Q8BX22 870-940, G921D)
# T2 sequence: T1 sequence with W31R, G52D
# Test: HT-SELEX; high values mean tight binding
# Conditions: protein: recombinant; vector His6-GST; dsDNA, one strand shown
# Outline: as §1
row,Sequence,binding signal [fold-change vs cycle 0]
1,AGCGCT,0.343 ± 0.109
2,CGGCCA,0.19 ± 0.0619
3,GCGTCC,0.258 ± 0.0705
4,GCCACC,0.282 ± 0.0759
5,CGCGGA,0.199 ± 0.0519
6,GCACGC,0.21 ± 0.063
7,GACGGC,0.211 ± 0.0714
8,CGGCCC,0.134 ± 0.0582
9,GCACCA,0.451 ± 0.0674
10,CTGCCA,0.451 ± 0.0863
11,AGGCCT,0.516 ± 0.0785
12,GCGAAC,0.417 ± 0.0584
13,GAGCCC,0.331 ± 0.0823
14,CCGTGC,0.251 ± 0.0641
15,CCCCAC,0.375 ± 0.0668
16,CCACCG,0.322 ± 0.0675
17,CCCCGC,0.179 ± 0.0709
18,GGGACC,0.386 ± 0.0917
19,GCGGCC,0.107 ± 0.0539
20,ACGCAG,0.422 ± 0.0649

row,Sequence,binding signal [fold-change vs cycle 0]
1,GGAGCC,0.319 ± 0.0566
2,ACAGGC,0.472 ± 0.0921
3,CTCTTA,1.46 ± 0.111
4,CGCAAC,0.378 ± 0.0552
5,CGTGGC,0.24 ± 0.0653
6,AAGCCG,0.357 ± 0.0555
7,CGCTGC,0.201 ± 0.0834
8,CCAGGC,0.302 ± 0.0679
9,GCGTAC,0.455 ± 0.0643
10,ACCGGG,0.357 ± 0.0693
11,AGCCAG,0.485 ± 0.0483
12,CCGCCG,0.117 ± 0.0571
13,AGCGCG,0.159 ± 0.0595
14,TCGCGA,0.374 ± 0.0699
15,AGCCCG,0.253 ± 0.0774
16,GCGCCC,0.116 ± 0.0623
17,CCGTCC,0.337 ± 0.0624
18,CCGACG,0.255 ± 0.0634
19,CCGACA,0.462 ± 0.0665
20,GGGCGA,0.251 ± 0.0728
